# Assay outcomes as filed in PubChem BioAssay.
# PME-1 inh – PME-1 inhibitors via competitive probe labeling, primary screen, biochemical, fluorescence polarization, FP-Rh probe, HTS; Protein phosphatase methylesterase 1 (Homo sapiens), Q9Y570; recombinant PME-1; inhibition, % at 5.9 µM; 320,000 tested, 0.53% active;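 active = inhibition above the campaign mean of all compounds plus 3 SD, cut at about 26% in these data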;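 also: competitive labeling of PME-1 active site by serine hydrolase directed probe; 0% = PME-1 with DMSO and 100% = wells lacking PME-1 enzyme; inhibitors block probe labeling so polarization falls and inhibition rises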
# Fam108B inh – mouse Fam108B serine hydrolase inhibitors, primary screen, counter-screen for RBBP9 inhibitor project, biochemical, fluorescence polarization | recombinant Fam108B, FP-Rh probe fluorescence polarization | AID 1947, 2009 | inhibition, % at 9.51 µM | 300,000 tested, 0.33% active;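 active = inhibition above the screen mean inhibition plus 3 SD, computed separately per campaign, cut at about 18% in these data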;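 also: inhibitors lower polarization as less probe binds the enzyme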
# LYPLA2 counter – LYPLA2 inhibitors, primary screen, counter-screen for PME1 inhibitor project, biochemical, fluorescence polarization, FP-Rh probe ABPP; Acyl-protein thioesterase 2 (Homo sapiens), O95372; recombinant LYPLA2; inhibition, % at 5.9 µM; 320,000 tested, 0.38% active;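 active = inhibition above the screen-wide mean plus 3 SD, limit set per campaign, cut at about 26% in these data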;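 also: 0% = LYPLA2 with DMSO and 100% = wells lacking LYPLA2 enzyme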
# Target sequence (O95372 whole entry, looked up): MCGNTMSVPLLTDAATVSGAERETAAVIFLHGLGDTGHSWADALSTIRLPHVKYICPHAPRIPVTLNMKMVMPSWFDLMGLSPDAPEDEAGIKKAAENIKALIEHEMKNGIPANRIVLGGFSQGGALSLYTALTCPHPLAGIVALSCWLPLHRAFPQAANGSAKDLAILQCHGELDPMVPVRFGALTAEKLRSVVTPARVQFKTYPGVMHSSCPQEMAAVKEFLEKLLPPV
# GSTO1 counter – inhibitors of recombinant GSTO1, primary screen, counter-screen for RBBP9 inhibitor project, biochemical, fluorescence polarization. Glutathione S-transferase omega-1 (Homo sapiens), P78417. activity-based probe fluorescence polarization. inhibition, % at 5.96 µM. 300,000 tested, 1.1% active. AID 1974, 2009;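 active = inhibition above the campaign mean inhibition plus 3 SD, cut at about 35% in these data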;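 also: 0% = GSTO1-1 with DMSO and 100% = wells lacking GSTO1-1 enzyme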
# Target sequence (P78417 whole entry, looked up): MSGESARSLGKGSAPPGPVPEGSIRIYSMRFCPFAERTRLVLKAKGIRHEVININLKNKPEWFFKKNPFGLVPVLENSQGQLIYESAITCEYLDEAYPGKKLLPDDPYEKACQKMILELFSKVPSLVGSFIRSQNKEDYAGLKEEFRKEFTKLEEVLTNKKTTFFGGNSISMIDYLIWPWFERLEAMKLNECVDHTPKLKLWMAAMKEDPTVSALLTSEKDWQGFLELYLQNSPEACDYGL
# PAD4 FP inh – human PAD4 inhibitors, primary screen, biochemical, fluorescence polarization, 1536-well format; inhibition, % at 6.36 µM; AID 485272, 2010; 330,000 tested, 0.41% active; recombinant PAD4, RCA probe fluorescence polarization;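 active = percent inhibition above a cutoff equal to the mean of all tested compounds plus 3 SD, cut at about 15% in these data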;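 also: 0% = PAD4 with RCA probe and DMSO and 100% = probe without PAD4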
# LYPLA1 inh – LYPLA1 inhibitors, primary screen, counter-screen for PME1 inhibitor project, biochemical, fluorescence polarization, FP-Rh probe ABPP | Acyl-protein thioesterase 1 (Homo sapiens), O75608 | recombinant LYPLA1 | inhibition, % at 5.9 µM | 320,000 tested, 0.16% active | AID 2174, 2009;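 active = inhibition above the mean of all tested compounds plus 3 SD, set per campaign, cut at about 14% in these data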;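 also: inhibitors block serine hydrolase probe labeling of LYPLA1 so polarization falls; 0% = enzyme with DMSO and 100% = wells lacking LYPLA1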
# LYPLA2 conf – LYPLA2 inhibitors, retest, confirmation, counter-screen for PME1 inhibitor project, biochemical, fluorescence polarization, FP-Rh probe ABPP; inhibition, % at 5.9 µM; AID 2232, 2010; recombinant LYPLA2; 1,100 tested, 72% active; shares compounds with LYPLA2 counter;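 active = mean inhibition across replicates above the hit cutoff set in the primary screen, cut at about 26% in these data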;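 also: blocked labeling of the enzyme by serine hydrolase FP-Rh probe lowers polarization; 0% = enzyme with DMSO and 100% = wells lacking LYPLA2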
# LYPLA2 ABPP – LYPLA2 inhibitors in proteome, late-stage follow-up, gel-based competitive ABPP, fluorescence, assay provider; AID 652029, 2013; inhibition, % at 20 µM; rhLYPLA2 in mouse brain proteome, gel ABPP FP-Rh; 150 tested, 30% active; shares compounds with LYPLA2 counter;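 active = inhibition of LYPLA2 enzyme probe labeling above about 50%, limit read from the data; inactive = inhibition below that limit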;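 also: loss of FP-Rh probe labeling of the LYPLA2 gel band measured as band density; 0% = DMSO only control band and 100% = blank gel background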
# The depositor's hits bear a star; . = no result shown. Compounds with a hit are over-represented: about 1.8% of the library has one in this group of screens.
SMILES,PME-1 inh,Fam108B inh,LYPLA2 counter,GSTO1 counter,PAD4 FP inh,LYPLA1 inh,LYPLA2 conf,others
CCOc1cccc(=O)c2c(C)n(-c3ccc(C(=O)O)cc3)c(C)c12,-14.5,13.3,0.7,24.2,7.0,7.9,.,
COc1ccc(N2CCN(C(=O)CCN3C(=O)c4ccccc4S3(=O)=O)CC2)cc1,2.9,-2.7,34.4*,3.9,-2.0,-0.6,34.0*,
COc1ccc(Nc2nnc(SC(C(=O)Nc3cc(C)ccc3C)c3ccccc3)s2)cc1 (stereo unspecified),0.4,4.8,-0.2,1.7,-1.8,-3.0,.,
O=C(O)CN1C(=O)/C(=C\c2cc(Br)ccc2OCc2ccc([N+](=O)[O-])cc2)SC1=S,15.2,12.8,62.4*,-1.8,-5.4,2.1,63.6*,
Cc1ccc(S(=O)(=O)CCC(=O)N2CCN(c3ccc([N+](=O)[O-])cc3)CC2)cc1,5.8,-2.1,39.4*,2.0,-1.7,9.0,34.8*,
O=C(CCN=C1NS(=O)(=O)c2ccccc21)Nc1ccc(F)cc1Cl,.,.,.,.,-5.4,.,.,
CN(C)C(=O)N1CCC(C(=O)N2CCCC(C(=O)c3ccc(C(C)(C)C)cc3)C2)CC1 (stereo unspecified),3.1,1.9,34.1*,5.5,2.1,4.1,33.9*,
O=[N+]([O-])c1ccc(Sc2cccc3cccnc23)cc1,-0.8,2.6,27.6*,-5.5,-1.7,1.1,25.7,
Cn1cc(C(=O)NCCN2CCN(c3cccc(Cl)c3)CC2)c2c3ccccc3n(C)c2c1=O,3.3,-0.1,25.9*,1.9,2.9,6.7,35.1*,
Cc1cc(CSc2ccccc2)ccc1NC(=O)c1ccc(C)c([N+](=O)[O-])c1,1.0,-4.4,-2.7,-2.3,-1.0,-2.1,.,
CC[C@H]1CCCCc2ccccc2[C@@H](C(=O)C[C@@H](O)CC(C)=O)OC1=O,.,.,.,.,-0.5,.,.,
COc1cc(C2Nc3ccc4ncccc4c3C3=C2C(=O)CCC3)cc(OC)c1O (stereo unspecified),0.9,1.2,2.2,14.8,2.8,0.8,.,
CC1=CC(C)(C)N(C(=O)CCl)c2cc(C)ccc21,6.4,-0.9,4.3,20.4,3.1,4.1,.,
CC(=O)c1cc(C(=O)N2CCCC(C(=O)c3ccc(Cl)cc3)C2)cs1 (stereo unspecified),-2.2,1.2,16.2,-0.8,-8.2,4.7,.,
CCCCCCCCNC(C)C(O)c1ccc(SC(C)C)cc1 (stereo unspecified),3.0,5.7,40.3*,1.6,-3.6,2.2,46.2*,
O=C(COC(=O)c1c(F)cccc1Cl)NCC1CCCCC1,.,.,.,.,-2.0,.,.,
COc1cc(/C=N/NC(=O)CSc2cc(C)c(Br)cc2C)ccc1O,21.0,7.8,-0.1,6.2,4.0,-4.8,.,
O=C(Nc1ccc([N+](=O)[O-])cc1)c1ccc(Cn2cc([N+](=O)[O-])cn2)cc1,1.5,-4.5,46.1*,-0.6,7.2,-5.6,48.9*,
CC(C)/C=C/CN1CCC(Oc2ccc(C(=O)N3CCCC3)cc2)CC1,0.7,1.7,59.8*,4.4,-4.5,-0.1,4.7,
Cc1cccc(N2CCN(C(=O)Cc3ccc(-n4c(=O)[nH]c5ccsc5c4=O)cc3)CC2)c1C,-11.6,2.5,66.5*,-0.1,-1.2,-0.1,68.5*,LYPLA2 ABPP=56.0*
O=C1c2ccccc2C(=O)N1CC(O)COc1ccccc1Cl (stereo unspecified),4.2,1.4,15.8,8.9,-2.1,4.3,.,
